Results from ChEMBL document CHEMBL2218924, “A broad activity screen in support of a chemogenomic map for kinase signalling research and drug discovery” (Biochem J, 2013).

Assays:
[1] = target: T1, Serine/threonine-protein kinase TAO2 (Homo sapiens) (UniProt Q9UL54); settings: at 1 µM
T1 sequence (whole entry): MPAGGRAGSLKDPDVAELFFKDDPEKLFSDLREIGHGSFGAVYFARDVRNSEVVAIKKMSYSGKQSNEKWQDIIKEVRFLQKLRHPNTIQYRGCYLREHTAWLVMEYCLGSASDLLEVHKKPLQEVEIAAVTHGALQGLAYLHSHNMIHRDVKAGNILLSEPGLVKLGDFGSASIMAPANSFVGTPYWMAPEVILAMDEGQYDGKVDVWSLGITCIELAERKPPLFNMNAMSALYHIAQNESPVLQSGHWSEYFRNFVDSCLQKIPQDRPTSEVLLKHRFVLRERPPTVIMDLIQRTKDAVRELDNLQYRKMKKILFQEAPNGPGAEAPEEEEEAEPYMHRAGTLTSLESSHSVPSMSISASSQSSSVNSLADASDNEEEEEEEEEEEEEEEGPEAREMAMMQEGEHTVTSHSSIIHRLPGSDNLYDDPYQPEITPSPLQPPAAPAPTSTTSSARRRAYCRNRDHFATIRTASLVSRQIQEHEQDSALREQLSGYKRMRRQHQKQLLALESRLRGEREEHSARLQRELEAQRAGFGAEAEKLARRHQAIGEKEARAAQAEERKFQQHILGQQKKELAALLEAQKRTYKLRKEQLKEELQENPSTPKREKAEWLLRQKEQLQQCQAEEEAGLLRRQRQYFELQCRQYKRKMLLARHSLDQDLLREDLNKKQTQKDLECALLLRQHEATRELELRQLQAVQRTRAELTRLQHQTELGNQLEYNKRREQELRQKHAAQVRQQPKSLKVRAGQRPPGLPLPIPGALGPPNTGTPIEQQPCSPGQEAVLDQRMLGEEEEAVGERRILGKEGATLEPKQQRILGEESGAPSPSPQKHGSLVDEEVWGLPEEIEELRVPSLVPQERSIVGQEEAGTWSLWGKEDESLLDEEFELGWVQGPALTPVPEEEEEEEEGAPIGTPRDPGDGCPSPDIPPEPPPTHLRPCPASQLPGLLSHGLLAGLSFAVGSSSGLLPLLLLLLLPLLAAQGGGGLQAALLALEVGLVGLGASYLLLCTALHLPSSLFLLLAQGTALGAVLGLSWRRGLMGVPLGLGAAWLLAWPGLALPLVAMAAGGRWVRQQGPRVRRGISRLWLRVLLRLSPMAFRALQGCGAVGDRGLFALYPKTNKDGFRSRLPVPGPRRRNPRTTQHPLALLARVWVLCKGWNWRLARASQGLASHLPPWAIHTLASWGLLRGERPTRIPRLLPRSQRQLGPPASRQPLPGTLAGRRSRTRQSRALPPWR

[2] = target: T1, Serine/threonine-protein kinase TAO2 (Homo sapiens); settings: at 10 µM
[3] = target: T2, Serine/threonine-protein kinase TBK1 (Homo sapiens) (UniProt Q9UHD2); settings: at 1 µM
T2 sequence (whole entry): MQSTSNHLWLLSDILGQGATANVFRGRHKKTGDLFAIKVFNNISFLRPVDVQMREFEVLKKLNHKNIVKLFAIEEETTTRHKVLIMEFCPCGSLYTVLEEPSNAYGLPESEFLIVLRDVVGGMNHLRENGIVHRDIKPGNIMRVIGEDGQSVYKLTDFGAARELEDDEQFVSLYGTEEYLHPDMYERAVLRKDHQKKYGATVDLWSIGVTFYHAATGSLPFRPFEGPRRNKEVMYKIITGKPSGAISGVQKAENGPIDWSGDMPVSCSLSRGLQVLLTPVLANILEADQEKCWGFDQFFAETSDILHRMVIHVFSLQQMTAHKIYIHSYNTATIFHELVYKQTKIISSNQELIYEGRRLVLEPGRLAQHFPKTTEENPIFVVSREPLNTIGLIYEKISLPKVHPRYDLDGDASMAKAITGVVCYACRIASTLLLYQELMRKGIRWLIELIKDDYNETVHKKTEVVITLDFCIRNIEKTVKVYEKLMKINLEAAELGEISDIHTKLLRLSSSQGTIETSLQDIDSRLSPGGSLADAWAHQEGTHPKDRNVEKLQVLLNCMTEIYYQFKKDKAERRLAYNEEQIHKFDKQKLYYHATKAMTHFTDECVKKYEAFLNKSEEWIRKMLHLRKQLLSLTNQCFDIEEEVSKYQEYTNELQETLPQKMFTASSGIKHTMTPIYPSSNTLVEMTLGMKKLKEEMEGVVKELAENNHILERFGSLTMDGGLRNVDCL

[4] = target: T2, Serine/threonine-protein kinase TBK1 (Homo sapiens); settings: at 10 µM
[5] = target: T3, TGF-beta receptor type-1 (Homo sapiens) (UniProt P36897); settings: at 1 µM
T3 sequence (whole entry): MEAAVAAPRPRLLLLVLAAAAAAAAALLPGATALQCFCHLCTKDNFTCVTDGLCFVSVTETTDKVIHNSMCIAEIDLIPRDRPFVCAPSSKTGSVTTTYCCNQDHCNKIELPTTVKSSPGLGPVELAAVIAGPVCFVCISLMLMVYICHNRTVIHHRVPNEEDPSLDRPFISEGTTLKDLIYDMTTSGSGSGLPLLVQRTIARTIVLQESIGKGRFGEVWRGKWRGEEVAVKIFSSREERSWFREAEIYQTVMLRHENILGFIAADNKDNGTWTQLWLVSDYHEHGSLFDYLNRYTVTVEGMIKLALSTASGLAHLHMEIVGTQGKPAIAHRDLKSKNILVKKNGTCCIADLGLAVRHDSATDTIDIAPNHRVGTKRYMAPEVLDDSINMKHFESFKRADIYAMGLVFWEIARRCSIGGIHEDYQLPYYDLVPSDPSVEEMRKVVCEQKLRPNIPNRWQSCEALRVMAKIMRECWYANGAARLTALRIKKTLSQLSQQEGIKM

[6] = target: T3, TGF-beta receptor type-1 (Homo sapiens); settings: at 10 µM
[7] = target: T4, Inhibitor of nuclear factor kappa-B kinase subunit beta (Homo sapiens) (UniProt O14920); settings: at 1 µM
T4 sequence (whole entry): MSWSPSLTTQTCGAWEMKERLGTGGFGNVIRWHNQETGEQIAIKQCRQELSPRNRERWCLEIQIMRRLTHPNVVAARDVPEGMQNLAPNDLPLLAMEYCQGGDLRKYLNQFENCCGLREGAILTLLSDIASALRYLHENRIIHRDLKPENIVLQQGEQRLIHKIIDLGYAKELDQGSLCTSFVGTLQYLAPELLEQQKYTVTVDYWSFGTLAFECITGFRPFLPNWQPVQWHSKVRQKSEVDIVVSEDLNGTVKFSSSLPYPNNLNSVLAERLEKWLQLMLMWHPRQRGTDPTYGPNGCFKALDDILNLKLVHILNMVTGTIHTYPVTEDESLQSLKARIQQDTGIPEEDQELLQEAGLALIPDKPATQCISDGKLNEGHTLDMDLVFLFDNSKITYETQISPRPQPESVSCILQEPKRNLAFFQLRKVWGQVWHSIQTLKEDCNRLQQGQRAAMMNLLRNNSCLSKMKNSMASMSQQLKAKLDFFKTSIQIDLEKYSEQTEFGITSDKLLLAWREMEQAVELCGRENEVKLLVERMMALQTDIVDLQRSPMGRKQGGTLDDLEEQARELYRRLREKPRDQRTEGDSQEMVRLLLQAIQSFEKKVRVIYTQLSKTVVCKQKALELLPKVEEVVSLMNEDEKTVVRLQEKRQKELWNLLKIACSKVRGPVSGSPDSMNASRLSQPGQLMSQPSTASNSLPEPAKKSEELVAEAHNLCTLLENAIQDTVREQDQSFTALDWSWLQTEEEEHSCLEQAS

[8] = target: T5, Mitogen-activated protein kinase kinase kinase 7 (Homo sapiens) (UniProt O43318); settings: at 1 µM
T5 sequence (whole entry): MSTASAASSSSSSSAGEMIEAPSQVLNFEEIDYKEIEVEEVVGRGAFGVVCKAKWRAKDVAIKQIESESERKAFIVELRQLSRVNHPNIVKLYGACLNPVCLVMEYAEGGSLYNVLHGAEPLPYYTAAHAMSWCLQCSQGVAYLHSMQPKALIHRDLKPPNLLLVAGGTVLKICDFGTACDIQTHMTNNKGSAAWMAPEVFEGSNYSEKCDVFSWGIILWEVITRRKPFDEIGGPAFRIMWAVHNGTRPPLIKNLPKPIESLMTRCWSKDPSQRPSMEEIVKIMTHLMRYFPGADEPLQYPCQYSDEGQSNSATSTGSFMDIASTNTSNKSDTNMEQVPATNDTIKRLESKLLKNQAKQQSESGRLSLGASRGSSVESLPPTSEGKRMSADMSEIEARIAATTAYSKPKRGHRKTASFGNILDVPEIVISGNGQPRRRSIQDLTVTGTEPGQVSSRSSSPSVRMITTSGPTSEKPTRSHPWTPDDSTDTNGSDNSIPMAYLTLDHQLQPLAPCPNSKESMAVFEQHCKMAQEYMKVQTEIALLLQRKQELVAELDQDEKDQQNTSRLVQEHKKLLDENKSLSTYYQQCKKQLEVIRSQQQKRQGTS

[9] = target: T5, Mitogen-activated protein kinase kinase kinase 7 (Homo sapiens); settings: at 10 µM
[10] = target: T6, Inhibitor of nuclear factor kappa-B kinase subunit alpha (Homo sapiens) (UniProt O15111); settings: at 1 µM
T6 sequence (whole entry): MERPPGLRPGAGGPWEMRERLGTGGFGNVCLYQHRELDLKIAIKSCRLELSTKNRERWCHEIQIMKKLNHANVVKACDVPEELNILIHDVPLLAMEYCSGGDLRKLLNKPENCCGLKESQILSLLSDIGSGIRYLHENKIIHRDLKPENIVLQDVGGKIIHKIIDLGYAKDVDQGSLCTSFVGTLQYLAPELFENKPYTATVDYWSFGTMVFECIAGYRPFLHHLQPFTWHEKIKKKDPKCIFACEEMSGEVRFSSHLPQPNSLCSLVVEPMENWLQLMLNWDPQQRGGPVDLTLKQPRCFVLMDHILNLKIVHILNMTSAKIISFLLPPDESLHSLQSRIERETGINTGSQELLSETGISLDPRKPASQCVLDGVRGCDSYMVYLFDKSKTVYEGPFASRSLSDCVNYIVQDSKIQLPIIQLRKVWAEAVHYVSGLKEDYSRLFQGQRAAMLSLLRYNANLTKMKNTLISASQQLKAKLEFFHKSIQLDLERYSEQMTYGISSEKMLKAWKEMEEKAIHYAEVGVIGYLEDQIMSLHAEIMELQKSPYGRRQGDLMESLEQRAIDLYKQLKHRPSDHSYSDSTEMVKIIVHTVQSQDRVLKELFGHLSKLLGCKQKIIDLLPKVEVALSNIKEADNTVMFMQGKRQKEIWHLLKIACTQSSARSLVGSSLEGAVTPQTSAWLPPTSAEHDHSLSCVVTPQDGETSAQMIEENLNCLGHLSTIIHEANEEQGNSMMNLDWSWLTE

[11] = target: T6, Inhibitor of nuclear factor kappa-B kinase subunit alpha (Homo sapiens); settings: at 10 µM
[12] = target: Insulin receptor (Homo sapiens) (UniProt P06213); settings: at 1 µM
Chain of Insulin receptor (Homo sapiens) (P06213 28-758 limits assumed): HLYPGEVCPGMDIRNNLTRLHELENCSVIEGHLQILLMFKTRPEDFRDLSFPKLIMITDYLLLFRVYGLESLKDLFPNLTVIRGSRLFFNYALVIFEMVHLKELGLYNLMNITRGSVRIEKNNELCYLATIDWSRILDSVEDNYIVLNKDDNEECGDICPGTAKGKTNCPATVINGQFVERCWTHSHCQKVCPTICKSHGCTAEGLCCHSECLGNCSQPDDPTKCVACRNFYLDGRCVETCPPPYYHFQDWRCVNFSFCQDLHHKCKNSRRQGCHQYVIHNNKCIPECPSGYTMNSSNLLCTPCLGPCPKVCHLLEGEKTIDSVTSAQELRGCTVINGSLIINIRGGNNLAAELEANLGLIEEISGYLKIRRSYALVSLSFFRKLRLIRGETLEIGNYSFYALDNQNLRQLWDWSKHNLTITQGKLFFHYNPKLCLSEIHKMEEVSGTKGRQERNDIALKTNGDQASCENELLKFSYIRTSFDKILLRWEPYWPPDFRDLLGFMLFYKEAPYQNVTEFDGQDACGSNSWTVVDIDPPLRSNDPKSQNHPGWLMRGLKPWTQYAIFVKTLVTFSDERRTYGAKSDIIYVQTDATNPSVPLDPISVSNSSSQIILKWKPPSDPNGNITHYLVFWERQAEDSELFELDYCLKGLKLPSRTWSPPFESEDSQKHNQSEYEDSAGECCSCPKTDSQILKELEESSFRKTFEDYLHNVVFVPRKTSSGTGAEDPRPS
Chain of Insulin receptor (Homo sapiens) (P06213 763-1382 limits assumed): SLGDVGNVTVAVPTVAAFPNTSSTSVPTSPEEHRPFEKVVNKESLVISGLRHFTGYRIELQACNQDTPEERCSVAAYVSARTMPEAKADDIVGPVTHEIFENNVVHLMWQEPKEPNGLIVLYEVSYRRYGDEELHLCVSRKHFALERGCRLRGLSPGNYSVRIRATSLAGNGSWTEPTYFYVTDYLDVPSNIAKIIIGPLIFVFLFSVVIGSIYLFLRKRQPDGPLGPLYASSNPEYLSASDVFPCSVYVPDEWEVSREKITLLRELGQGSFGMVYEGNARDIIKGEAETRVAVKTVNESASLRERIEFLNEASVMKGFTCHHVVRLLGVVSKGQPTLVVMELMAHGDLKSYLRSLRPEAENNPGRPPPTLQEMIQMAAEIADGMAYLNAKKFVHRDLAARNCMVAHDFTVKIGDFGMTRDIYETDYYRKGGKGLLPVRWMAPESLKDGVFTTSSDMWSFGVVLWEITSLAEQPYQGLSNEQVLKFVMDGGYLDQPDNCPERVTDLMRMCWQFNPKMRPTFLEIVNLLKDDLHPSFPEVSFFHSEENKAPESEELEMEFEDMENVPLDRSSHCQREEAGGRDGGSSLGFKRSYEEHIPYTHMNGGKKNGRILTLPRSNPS

Compound: COc1ccc(COc2ccc(Cc3cnc(N)nc3N)cc2OC)cc1
- residual activity [1]: 100%
- residual activity [2]: 79%
- residual activity [3]: 61%
- residual activity [4]: 58%
- residual activity [5]: 79%
- residual activity [6]: 77%
- residual activity [7]: 109%

Compound: CCOC(=O)c1c(C)[nH]c(/C=C2\C(=O)Nc3ccccc32)c1C
- residual activity [8]: 89%
- residual activity [9]: 98%
- residual activity [3]: 92%
- residual activity [4]: 85%
- residual activity [10]: 96%
- residual activity [11]: 88%
- residual activity [12]: 93%
